Assay results taken from PubChem BioAssay (EPA / NIEHS).
Results filed as inconclusive are left out. Calls of active or inactive are those of the source. How the source made its calls: active means hit-call score of the fitted dose curve at least 0.9, where 1 is the maximum; inconclusive means response in the unintended direction; inactive means score below 0.9.

The compounds below were run against human Matrix Metalloproteinase-3 (MMP3), MMP3 (gene 4314) (UniProt P08254) (assay: NVS_ENZ_hMMP3: NovaScreen (NVS) Enzymatic Assay for human Matrix Metalloproteinase-3 (MMP3) (AID 2283185)).
Sequence of human Matrix Metalloproteinase-3 (MMP3), MMP3 (gene 4314) (P08254 whole entry, looked up): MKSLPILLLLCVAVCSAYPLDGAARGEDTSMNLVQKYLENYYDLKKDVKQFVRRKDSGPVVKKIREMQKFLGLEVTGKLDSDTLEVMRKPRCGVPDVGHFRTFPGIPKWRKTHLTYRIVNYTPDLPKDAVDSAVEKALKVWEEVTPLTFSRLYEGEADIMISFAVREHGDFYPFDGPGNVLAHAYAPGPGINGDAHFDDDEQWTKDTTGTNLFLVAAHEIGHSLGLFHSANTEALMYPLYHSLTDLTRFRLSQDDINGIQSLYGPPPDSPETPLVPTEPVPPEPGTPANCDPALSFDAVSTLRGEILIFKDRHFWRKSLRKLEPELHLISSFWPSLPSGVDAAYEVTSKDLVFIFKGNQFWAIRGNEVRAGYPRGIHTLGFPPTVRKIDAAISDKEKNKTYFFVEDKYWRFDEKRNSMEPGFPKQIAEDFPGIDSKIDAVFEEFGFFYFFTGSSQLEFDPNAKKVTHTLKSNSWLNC
Description: NVS_ENZ_hMMP3 is a biochemical, single-readout assay that uses extracted gene-proteins in a cell-free assay. Measurements were taken 1 hour after chemical dosing in a 96-well plate.NVS_ENZ_hMMP3 is one of one assay component(s) measured or calculated from the NVS_ENZ_hMMP3 assay. It is designed to make measurements of enzyme activity, a form of enzyme reporter, as detected with fluorescence intensity signals by Fluorescence technology.Data from the assay component NVS_ENZ_hMMP3 was analyzed into 1 assay endpoint. This assay endpoint, NVS_ENZ_hMMP3, was analyzed in the positive analysis fitting direction relative to DMSO as the negative control and baseline of activity. Using a type of enzyme reporter, loss-of-signal activity can be used to understand changes in the enzymatic activity as they relate to the gene MMP3. Furthermore, this assay endpoint can be referred to as a primary readout, because this assay has produced multiple assay endpoints where this one serves a enzymatic activity function. To generalize the intended target to other relatable targets, this assay endpoint is annotated to the protease intended target family, where the subfamily is matrix metalloproteinase.
Binding assays used specific radioligands (tritiated, iodinated) with non-radioactive competitive displacement ligands in agonist or antagonist protocols (as indicated) and various reference compounds and inhibitors to titrate specific binding to receptors and transporters. Most enzyme assays (CYPs, kinases, phosphatases, proteases, HDACs) used recombinant protein and specific substrates (fluorescence mostly, some colorimetric and radioactive) and inhibitors, followed by a biochemical separation of substrate and product. All assays for the biochemical HTS were initially run in duplicate at a single concentration (10 uM for CYP450 assays and 25 uM for all others). […] Each assay was run with positive and negative controls, and concurrent controls on every plate. The follow-up (secondary) screen tested active chemical-pairs in concentration series, as well as a few additional assays not tested in the primary screen, some selected negative inactives, and several cases re-run in the concentration series for confirmatory purposes.
`NCC1(Cc2noc(=O)[nH]2)CCCCC1` was tested, and the outcome was “inactive”.
With `COc1cc(S(=O)(=O)O)c(C)cc1N=Nc1c(O)ccc2cc(S(=O)(=O)O)ccc12` the AC50 was 19.2 µM (active).
`CNC(=O)[C@H]1O[C@@H](n2cnc3c(NCc4cc(Cl)ccc4OCc4cc(C)no4)ncnc32)[C@H](O)[C@@H]1N` was tested, and the outcome was “inactive”.
`C[Si]1(C)O[Si](C)(C)O[Si](C)(C)O[Si](C)(C)O1` was tested, and the outcome was “inactive”.
In the case of `Cc1nc(-c2ccc3c(c2)CCN(CCC2CCC(NC(=O)/C=C/c4ccc(F)cc4)CC2)CC3)no1` (stereo not given), the AC50 was 16.6 µM (active).
`CCCCc1ccc2c(n1)[C@@H](c1ccc(OC)cc1C[C@H](C)C(=O)O)[C@H](C(=O)O)[C@H]2c1ccc2c(c1)OCO2` was tested, and the AC50 was 38.6 µM (active).
For `Nc1ccc2c(c1)C(=O)c1ccccc1C2=O`, the AC50 was 31.6 µM (active).
For `COc1cc(C=O)ccc1O`, the AC50 was 3.71 µM (active).
`CN1CCN(Cc2cc(-c3ccc4[nH]c(=O)oc4c3)co2)[C@@H](c2ccc(F)cc2)C1` was tested, and the outcome was “inactive”.
For `CN[C@H]1CC[C@@H](c2ccc(Cl)c(Cl)c2)c2ccc(S(N)(=O)=O)cc21`, the outcome was “inactive”.
